Sampled rows, rich in hits. Any-hit rate of the full collection: about 3.2%.
IL-2 act: qHTS of IL-2 Activators. IL-2 activation reporter assay, cell-based qHTS; stimulated with anti-CD3/CD4/CD28 beads; in transgenic mouse T cells. activation, % (series mostly up to about 46 µM). 0.065% of 360,000 active; in the data active = activation above about 50%; inconclusive = mostly about 30% to 49%; note: 0% is about no effect
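Quantitative HTS in unstimulated transgenic mouse T cells, with memory T cells as non-tolerant control and PMA/ionomycin as tolerance-bypass control. Compound pretreatment lasted 60 minutes before 18 h bead stimulation; EGFP/DsRed fluorescence read.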
Nrf2 ARE act: qHTS of Nrf2 Activators | AID 624171, 2012 | Potency, µM (highest dose often 46.1 µM), for the others: at the highest dose activation, hits mostly activators | 0.31% of 410,000 active | AREc32 ARE-luciferase reporter (MCF7-derived line), luminescence, 24 h; note: potency is the fitted concentration of half-maximal effect; % of control where 0% means no effect; nearly all actives have a fitted effect of over 65% in size
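Luciferase luminescence (Steady-Glo, 30 min at room temperature) served as the read-out of ARE activation in AREc32 cells treated with compounds for 24 hr at 37 deg C.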
A549 viability: Nrf2 qHTS screen for inhibitors: counterscreen for cytotoxicity | AID 504648, 2011 | Potency, µM (highest dose often 46 µM), inactives show at the top dose activity change, negative = cytotoxicity, actives largely listed as inhibitors | A549 ARE-Fluc cells, CellTiter-Fluor viability, 18-24 h | 0.16% of 390,000 active; note: potency is the fitted concentration of half-maximal effect; % is set by controls: 0 for no effect and ±100 for the full control effect
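Cytotoxicity counterscreen: CellTiter-Fluor fluorescence was measured in A549 ARE_Fluc cells after 18-24 h of compound exposure in a concentration series. The subsequent BugLite luminescent read reports ARE-luciferase activity.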
BRCA1 expr up: qHTS Assay to Identify Small Molecule Activators of BRCA1 Expression. 1.1% of 380,000 active. Potency, µM (top dose mostly 46.1 µM), for inactives: top-dose activation, actives largely listed as activators. MCF7-BRCA1-FFLuc reporter, luminescence, 48 h; response scale: scaled: vehicle 0%, 10 µM genistein 100%; note: potency is the fitted concentration of half-maximal effect; nearly all actives have a fitted effect of over 80% in size
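MCF7-BRCA1-FFLuc cells, 2000/well in phenol-red-free MEM, attached 2 h then treated 48 h at 37 C. Luciferase luminescence read 15 min after reagent; normalized to genistein maximum activation (10microM) and DMSO, concentration-response fitted.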
Nrf2 block: Nrf2 qHTS screen for inhibitors; A549 ARE-Fluc reporter, luciferase luminescence, 18-24 h; Potency, µM (series often up to 46 µM), without a hit: top-dose activity change, negative = inhibition, actives largely listed as inhibitors; 2.1% of 360,000 active; AID 504444, 2011; note: potency is the fitted concentration of half-maximal effect; % is set by controls: 0 for no effect and ±100 for the full control effect; nearly all actives have a fitted effect of over 60% in size
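Quantitative HTS in A549 cells stably bearing an antioxidant response element-firefly luciferase construct. Inhibition of Nrf2-driven transcription was scored by luminescence after 18-24 h of compound exposure at 37 °C.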
p53 reactivation: qHTS assay for re-activators of p53 using a Luc reporter | H1299 p53-A138V BP100-luciferase reporter, luminescence, 24 h | Potency, µM (top dose mostly 92.2 µM), for inactives: top-dose activity change, positive = activation, most hits filed as activators | 0.063% of 320,000 active | AID 504706, 2011; note: potency is the fitted concentration of half-maximal effect; % of control where 0% means no effect; nearly all actives have a fitted effect of over 45% in size
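p53-null H1299 cells stably carrying temperature-sensitive p53-A138V and a BP100-luciferase reporter were pinned with compounds (4-point, 1:5 series) and held 24 hrs at 37 deg C. Luminescence was read 10 min after detection reagent.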
An asterisk follows results filed as active; u = inconclusive; x = no result shown; [ ] = remark or other dose. Unless noted, calls come from the whole dose curve; as a rule, active = well fitted curve in the direction sought with a large enough effect; inconclusive = small, poorly fitted or top-dose-only effect, or another doubt; inactive = no such curve, though single readings can be large; an effect the other way counts as inactive or inconclusive.

SMILES	IL-2 act	Nrf2 ARE act	A549 viability	BRCA1 expr up	Nrf2 block	p53 reactivation
CC1CC(C)CN(C(=O)COC(=O)/C=C/c2cccc([N+](=O)[O-])c2)C1 (stereo unspecified)	4.1	7.1%	9.5%	4.8%	11.2%	9.2%
CCOC(=O)c1ccc(NCCOC)c([N+](=O)[O-])c1	0.9	4.4%	-7.4%	12.6µM*	12.1%	4.6%
CC1CCC2(C1)N=C(Nc1nc3ccccc3o1)NC1=C2C(=O)CCC1 (stereo unspecified)	x	x	-4.4%	x	-8.1%	x
COc1cccc(N=Nc2c(N)[nH][nH]c2=O)c1	-0.5	2.6%	-21.3%	u	-1.8%	u
Cc1ccc(C(=O)Nc2ccc3oc(-c4ccccc4C)nc3c2)cc1	x	3.9%	-13.3%	x	6.51µM*	x
COC(=O)C1=C[C@@H](C(=O)OC)[C@H]2C3=C(C(=O)[C@@]2(C)NC(=O)c2ccccc2)[C@H](C)C(C(=O)OC)=C(C(=O)OC)[C@@H]3C1	x	x	-6.8%	x	11.3%	x
c1ccc(-c2cnc(-c3ccccc3)nn2)cc1	0.7	2.82µM*	9.2%	14.0%	2.7%	x
COc1cccc(CNC(=O)C2CCN(S(=O)(=O)c3cn(C)cn3)CC2)c1	x	0.3%	0.1%	x	x	x
C[C@]12c3[nH]c4cc(-c5ccco5)ccc4c3CCN1C(=O)[C@@H](CC(=O)NCC13CC4CC(CC(C4)C1)C3)C[C@@H]2C(=O)N1CCOCC1	-0.7	-1.0%	u	-72.0%	23.1µM*	1.8%
COc1ccc(NC(=O)c2ccc3snnc3c2)cc1	0.3	4.6%	-4.2%	6.31µM*	x	u
COc1ccc(Br)cc1CN(C)CC(=O)Nc1c(Cl)ccc(C)c1Cl	-4.0	3.2%	u	-41.1%	18.4µM*	-8.8%
O=C(NC1CC2CCC(C1)N2Cc1nnnn1Cc1ccco1)NC12CC3CC(CC(C3)C1)C2 (stereo unspecified)	1.4	1.8%	-28.0%	-57.4%	4.11µM*	2.0%
CCc1ccc(C2CC(=O)c3c([nH]c(C(=O)OC4CCCC4)c3C)C2)cc1 (stereo unspecified)	x	0.4%	2.1%	x	18.3%	x
Cc1cccc(Cn2c(SCc3ccc(C(=O)N4CCCCCC4)cc3)nc3ccncc32)c1	x	-1.1%	-0.3%	-5.2%	23.1µM*	x
COc1cccc(C2=N/C(=C\N(C)C)C(=O)O2)c1	-0.6	2.4%	-5.7%	11.2µM*	7.7%	7.6%
O=C(CSc1n[nH]c(-c2ccccc2)n1)NCCCc1ccccc1	x	3.5%	1.3%	x	x	x
Fc1ccc2[nH]c3c(NCc4ccco4)ncnc3c2c1	x	x	-11.0%	-45.2%	11.6µM*	x
Nc1cccc(S(=O)(=O)N2CCN(S(=O)(=O)c3ccc4c(c3)OCCO4)CC2)c1	x	x	-1.0%	x	-19.3%	x
CCC(=O)Nc1ccc2nc(C3CC3)n(Cc3ccccc3)c(=O)c2c1	0.6	-0.2%	-1.0%	3.98µM*	7.7%	15.5%
CCCC(=O)NC(=S)Nc1ccc(N2CCN(C(=O)c3cccs3)CC2)cc1	-2.7	0.0%	-17.3%	-3.3%	14.6µM*	-5.3%
CC(C)CNc1nc(Oc2ccc(OCC(N)=O)nn2)nc(N2CCOCC2)n1	x	0.3%	9.1%	x	9.3%	x
O=C(CC1(O)C(=O)N(CCc2ccccc2)c2ccc(Br)cc21)c1ccc(F)cc1 (stereo unspecified)	x	-0.9%	-18.8%	x	u	x
CCc1ccc(N(CC)C(=O)c2sc3nc4n(c(=O)c3c2C)CCCC4)cc1	x	3.6%	-3.3%	x	-12.4%	x
CCCCOc1cccc(C(=O)N(Cc2ccc(C)o2)c2ccccn2)c1	x	1.0%	-23.3%	0.0%	14.6µM*	x
COc1ccc(C(=O)Nc2cnc3ccccn3c2=O)cc1	-0.6	0.5%	12.4%	4.47µM*	u	2.0%
SMILES	IL-2 act	Nrf2 ARE act	A549 viability	BRCA1 expr up	Nrf2 block	p53 reactivation
O=C(Nc1nnc(S(=O)(=O)N2CCCc3ccccc32)s1)c1ccccc1	x	14.2%	0.8%	x	7.4%	x
COc1ccccc1CCNC(=O)C(C)n1nc(C)c2c(C)n(-c3ccccc3)nc2c1=O (stereo unspecified)	-1.5	0.7%	0.2%	-29.2%	-12.4%	-12.0%
O=C(Nc1ccc2c(c1)OCCO2)N1CCN(Cc2ccccc2)CC1	1.6	2.6%	-0.7%	12.6µM*	u	11.3%
CC1CC(C)CN(C(=O)c2cc3ccccc3o2)C1 (stereo unspecified)	-1.1	7.5%	-0.5%	-10.5%	u	u
FC(F)(F)c1ccccc1NC(=S)N1CCN(Cc2ccc3c(c2)OCO3)CC1	-0.6	0.4%	-2.3%	-50.4%	18.4µM*	-2.1%
CCOc1ccc2ncc3c(-c4ccc(C)cc4)nn(-c4cccc(F)c4)c3c2c1	x	-1.1%	2.3%	-0.8%	-8.8%	x
Cc1ccc(CCNC(=O)c2ccc(CSc3nc4ccncc4n3Cc3ccc(F)cc3)cc2)cc1	x	3.1%	u	x	u	x
CC1CCc2c(sc(/N=C/N(C)C)c2C#N)C1 (stereo unspecified)	-0.6	3.7%	0.2%	12.6µM*	u	15.6%
S=c1[nH]nc(-c2ccncc2)n1/N=C/c1cn(-c2ccccc2)nc1-c1ccccc1	3.3	6.0%	23.9%	12.6µM*	u	-2.7%
COc1ccc(C(=O)N2CCN(Cc3ccc4c(c3)OCO4)CC2)cc1OC	0.0	0.7%	-6.5%	-7.8%	16.4µM*	x
Cc1c(-c2nc(-c3ccncc3)no2)cccc1[N+](=O)[O-]	-0.2	11.2µM*	12.8%	6.8%	11.9%	7.0%
CC[C@H](C)Cc1cn([C@@H](CCCN=C(NC(=O)OC(C)(C)C)NC(=O)OC(C)(C)C)C(=O)NCCCCCCCCCCC(=O)N2CCN(C(=O)OC(C)(C)C)CC2)nn1	-4.0	-3.8%	u	-39.1%	u	-22.3%
C/C(=N\NC(=O)COc1ccccc1-c1ccccc1)c1cccnc1	1.5	0.5%	-7.1%	0.0%	u	-4.1%
Cc1ccc(Cl)cc1NCc1nnc2n1CCCCC2	x	-0.8%	-2.2%	2.2%	x	x
C/C(=N\Nc1ccc(Cl)c(C(=O)O)c1)c1cccs1	-2.4	1.5%	-1.6%	12.6µM*	u	8.4%
CCOc1cc(C(=O)Nc2ccc3nc(Nc4cccc(Cl)c4)cc(C)c3c2)cc(OCC)c1OCC	x	-1.0%	-18.0%	-2.8%	-5.1%	x
O=[N+]([O-])c1ccc(N2CCN(C(=S)Nc3ccc(F)cc3)CC2)cc1	0.1	0.5%	-16.8%	-26.5%	u	-4.6%
Cc1cccc(Nc2nc(N)c([N+](=O)[O-])c(N3CC(C)OC(C)C3)n2)c1 (stereo unspecified)	-0.9	-0.1%	u	-36.5%	18.4µM*	3.6%
COc1ccc(-c2cn3ccccc3n2)cc1	2.1	3.2%	20.3%	12.5%	10.5%	2.2%
Cc1ccc(C)c(CNC(=O)CCn2cccn2)c1	x	0.8%	10.8%	x	u	x
C=CS(=O)(=O)c1ccc(Oc2ccc(S(=O)(=O)C=C)cc2)cc1	0.2	-2.0%	u	-99.5%	18.4µM*	-20.6%
COc1ccc(CNC(=O)Nc2cccc(C)c2)cc1	-2.6	0.4%	4.1%	3.16µM*	u	18.4%
Cc1cc(C)cc(NC(=O)C2CCCN(S(=O)(=O)c3cccc4nsnc34)C2)c1 (stereo unspecified)	x	0.2%	11.9%	13.1%	1.2%	x

High-throughput results as filed in PubChem.
